TDP1 cell CPT – growth inhibition of DT40 Tdp1-/-;hTDP1 cells with camptothecin (screen for TDP1 inhibitors) | AID 686979 | Potency, µM (doses to about 46.2 µM), for inactives: at the highest dose activity change, negative = growth inhibition, usual class: inhibitors | hit rate 12% among 420,000 | chicken DT40 Tdp1-/-;hTDP1 cells + 20 nM CPT, ATP luminescence, 48 h; note: nearly all actives have a fitted effect of over 55% in size
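Chicken DT40 Tdp1-/- cells stably complemented with human TDP1 were seeded at 400 cells/well in medium containing 20 nM camptothecin, exposed to pin-transferred compounds, and grown at 37 °C for at least 48 hr. Viability was read as ATP luminescence.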
RORgamma inh – inhibitors of mouse ROR gamma transcriptional activity; P51450; Drosophila S2 Gal4-RORgamma UAS-luciferase reporter, 20 h; Potency, µM (top dose mostly 53.6 µM), without a hit: at the top dose activity change, negative = inhibition, actives largely listed as inhibitors; hit rate 5.4% among 310,000; AID 2551; note: nearly all actives have a fitted effect of over 60% in size
Target sequence (P51450 whole entry, looked up, the tested form may be a part): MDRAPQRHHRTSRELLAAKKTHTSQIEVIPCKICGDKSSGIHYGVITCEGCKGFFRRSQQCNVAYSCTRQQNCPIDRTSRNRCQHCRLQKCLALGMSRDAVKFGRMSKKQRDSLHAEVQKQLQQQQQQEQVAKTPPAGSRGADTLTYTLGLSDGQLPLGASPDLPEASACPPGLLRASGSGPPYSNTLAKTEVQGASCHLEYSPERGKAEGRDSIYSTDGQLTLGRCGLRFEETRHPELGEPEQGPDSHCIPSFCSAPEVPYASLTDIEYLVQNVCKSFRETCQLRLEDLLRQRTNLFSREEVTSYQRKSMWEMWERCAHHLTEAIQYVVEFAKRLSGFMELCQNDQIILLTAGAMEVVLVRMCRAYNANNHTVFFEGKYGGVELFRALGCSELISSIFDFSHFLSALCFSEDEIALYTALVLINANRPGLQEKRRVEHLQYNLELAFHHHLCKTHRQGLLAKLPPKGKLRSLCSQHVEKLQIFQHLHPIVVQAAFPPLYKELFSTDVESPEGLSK
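Drosophila S2 cells stably expressing Gal4-DBD/mouse RORγ fusion under metallothionein promoter plus UAS-luciferase; compound 1 h, then 700 uM CuSO4 induction for 20 h at ambient temperature; inhibition read as reduced luminescence.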
Gal4-VP16 FLuc – inhibits Gal4-VP16 luciferase reporter, ROR gamma counter-screen | Drosophila S2 Gal4-VP16 UAS-luciferase, luminescence, 20 h | Potency, µM (titrated, usually from 53.6 µM), inactives show at the highest dose activity, negative = inhibition, most hits filed as inhibitors | hit rate 3.5% among 310,000 | AID 2546;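 note: Gal4-VP16 expression switched on by copper sulfate through the metallothionein promoter; nearly all actives have a fitted effect of over 50% in size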
TDP1 block – TDP1 (human) enzyme inhibition. Q9NUW8. recombinant TDP1, AlphaScreen DNA substrate cleavage. Potency, µM (doses to about 130 µM), inactives show at the top dose activity change, negative = inhibition, usual class: inhibitors. hit rate 0.28% among 350,000. AID 485290; note: nearly all actives have a fitted effect of over 40% in size
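Here, a 5' biotin and 3' phosphotyrosine-FITC DNA oligonucleotide reports Tdp1 activity: intact substrate bridges AlphaScreen beads, while cleavage leaves a 3' phosphate and drops signal. All incubations at room temperature.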
TDP1 cell noCPT – qHTS for Inhibitors of human tyrosyl-DNA phosphodiesterase 1 (TDP1): qHTS in cells in absence of CPT. DT40 Tdp1-/- hTDP1 cells, no CPT, ATP luminescence, 48 h. Potency, µM (series often up to 46.2 µM), for inactives: at the top dose activity change, negative = growth inhibition, usual class: inhibitors. hit rate 15% among 420,000; note: nearly all actives have a fitted effect of over 55% in size
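No-CPT arm: Tdp1-/-;hTDP1 DT40 cells (400/well) plus compounds, incubated ≥48 hr at 37 °C. Readout CellTiter-Glo luminescence.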
An asterisk follows results filed as active; ? = inconclusive; nt = no result shown; [ ] = remark or other dose. An excerpt weighted towards active compounds, which were near 19% of everything screened. Calls come from the whole dose curve; as a rule, active = well fitted curve in the direction sought with a large enough effect; inconclusive = small, poorly fitted or top-dose-only effect, or another doubt; inactive = no such curve, though single readings can be large; an effect the other way counts as inactive or inconclusive. % is set by controls: 0 for no effect and ±100 for the full control effect; potency is the fitted concentration of half-maximal effect.

SMILES | TDP1 cell CPT | RORgamma inh | Gal4-VP16 FLuc | TDP1 block | TDP1 cell noCPT
O=C(/C=C/c1ccccc1)C1C(=O)c2ccccc2C1=O | 3.66µM* | ? | 8.91µM* | 2.7% | 4.61µM*
C[C@H]1CCC/C=C/[C@@H]2C[C@H](O)C[C@H]2[C@@H](O)/C=C/C(=O)O1 | 0.184µM* | nt | nt | nt | 0.581µM*
CC(C)NC(=O)N1Cc2cc(C(=O)NC3CCCCC3)nc(-c3cccc(-c4cccnc4)c3)c2[C@@H]1CCO | 11.6µM* | nt | nt | nt | 10.3µM*
O=c1c2ccc(Cl)cc2[nH]c(=S)n1-c1cccnc1 | -9.3% | 14.1µM* | ? | -7.5% | -4.7%
Cn1cc([N+](=O)[O-])c(C(=O)Nc2ccc3c(C(F)(F)F)cc(=O)oc3c2)n1 | 0.8% | 20.0% | 2.8% | 4.5% | 2.0%
CCOC(=O)[C@]12Cc3cc4ccccc4cc3[C@H]1N(Cc1ccccc1)C(=O)c1ccccc12 | 16.4µM* | nt | nt | nt | 20.6µM*
O=C(OCc1c(-c2ccccc2)ncc2ccccc12)c1ccc(C(F)(F)F)cc1 | ? | nt | nt | -0.1% | 5.8µM*
Cc1ccc(C(=O)NC2CC3CCC(C2)N3)cc1 (centres undefined) | -27.7% | 2.0% | 7.5% | 0.0% | -10.5%
O=C(Nc1ccc(C(F)(F)F)cc1)c1cccn(Cc2ccc3c(c2)OC(F)(F)O3)c1=O | -20.7% | 7.2% | -3.0% | -2.0% | -24.0%
CCN(CC)S(=O)(=O)c1ccc(C(=O)NC(=S)N2CCN(c3ccccc3O)CC2)cc1 | ? | nt | nt | nt | 18.4µM*
NCCNCCNCCNCCN | 5.2% | -3.1%[10 µM] | -4.0% | 10.6% | -16.7%
CC(C)NC(C)C | 1.7% | -3.2% | 5.9% | 18.9% | -0.1%
COc1ccc(CCNC(=O)CCn2c(=O)c3ccccc3n(Cc3ccc(Cl)cc3)c2=O)cc1OC | 18.4µM* | nt | nt | -0.9% | 6.51µM*
COCc1cc(OC(=O)N(C)C)nc(-c2ccccc2)n1 | 3.2% | 3.7% | -3.8% | 1.4% | -29.9%
C(=NC1CCCCC1)=NC1CCCCC1 | nt | ? | 2.24µM* | 6.5% | nt
C/C(=N\NC(N)=S)C12CC3CC(CC(C3)C1)C2 | 23.1µM* | 1.78µM* | 2.51µM* | 5.9% | 14.6µM*
CCOC(=O)[C@]12Cc3ccsc3[C@H]1N(Cc1ccccc1)C(=O)c1ccccc12 | ? | nt | nt | nt | 18.4µM*
Nc1ccc(CCN2CCCC2)cc1 | 7.2% | nt | nt | 4.9% | 1.2%
CN(C)C(=O)Oc1ccc2c(c1)O/C(=C\c1cccc(Cl)c1)C2=O | 11.3% | 9.1% | -3.9% | nt | -22.7%
Cc1ccc(C(=O)C2(C)N(O)C(C)C(c3cccs3)=[N+]2[O-])cc1 (centres undefined) | -13.0% | 12.0% | 2.8% | -1.1% | -3.3%
CCCC(C)(COC(N)=O)COC(=O)NC(C)C (centres undefined) | -18.1% | 1.8% | -16.4% | -6.0% | 0.2%
CCC(=O)Nc1nc2ccccc2n1CCN(C)C | -13.0% | ? | ? | 4.0% | -8.7%
Cc1cc(-c2ccc(C)c(S(=O)(=O)N3CCOc4ccc(Cl)cc43)c2)on1 | 20.6µM* | nt | nt | 0.0% | 13µM*
Cc1cc(OC(=O)c2ccco2)c2c3c(c(=O)oc2c1)CCC3 | ? | 12.0% | ? | 5.9% | 23.1µM*

Compound activity (PubChem)
